The record followed here is PubChem BioAssay (NCATS).

Records with an inconclusive call do not appear. Some structures have more than one record in an assay (separate samples or runs), and their calls can disagree. Calls of active or inactive are those of the source. The call rests on the fitted dose curve; in most records, active means well fitted inhibition curve with a large enough effect; inconclusive means small, poorly fitted or top-dose-only effect; inactive means flat fitted curve, though single readings scatter.

Experiment in all cases: qHTS profiling for inhibitors of Plasmodium falciparum proliferation (AID 504749); further: nearly all actives have a fitted effect of over 60% in size
Holding throughout (details): P. falciparum in erythrocytes, SYBR Green DNA, 72 h; series mostly up to 28.7 µM
Background: In qHTS, concentration-response curves come from the screen itself.

In experiment [1] the test system is CP250. In outline:
(§1)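 Readout was DNA-dye fluorescence from lysed cultures, ex 485/em 535 nm. Parasitized red cells had grown 72 h with compound; data scaled between 0.29 uM artemisinin and DMSO wells and corrected using vehicle-only plates.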

Experiment [2] concerns CP252. The gist of the method:
as §1

In experiment [3] the test system is CP256. The gist of the method:
as §1

In experiment [4] the test system is CP260. In outline:
as §1

For experiment [5], the system named is CP262. In outline: as §1
For experiment [6], the system named is CP265. In outline: as §1
Experiment [7] relates to CP266. In outline: as §1
In experiment [8] the test system is CP268. In outline:
as §1

The test system of experiment [9] is CP269. The gist of the method:
as §1

For experiment [10], the system named is CP286. The gist of the method: as §1
For experiment [11], the system named is CP291. In outline: as §1
Experiment [12] deals with CP297. The gist of the method:
as §1

The test system of experiment [13] is CP305. The gist of the method: as §1
The test system of experiment [14] is CP315. The gist of the method:
as §1

Experiment [15] deals with CP325. The gist of the method:
as §1

Experiment [16] has as its system CP329. In outline: as §1
The test system of experiment [17] is CP335. The gist of the method:
as §1

In experiment [18] the test system is DFO2036. The gist of the method: as §1
Experiment [19] deals with DIV14. The gist of the method: as §1
Experiment [20] has as its system DIV17. In outline:
as §1
Potency means the concentration at half of the fitted maximal effect.

For the compound `[O]=[Cr](=[O])([OH])[O][Cr](=[O])(=[O])[OH]`, the Potency result in [1], in experiment [2], in experiment [3], in [5], in [6] and in experiment [7] was “inactive” in each case. Besides, the Potency entry in experiment [8], in experiment [9], in experiment [10], in experiment [11], in [12] and in experiment [13] was “inactive” throughout. For the same compound, the Potency result in experiment [14], in [15], in experiment [16], in experiment [17], in experiment [18] and in [19] was “inactive” each time. For the same compound, in [20], the Potency result was “inactive”. Moreover, the Potency in experiment [4] is 11.2 µM (active).

On to `CNC1(c2ccccc2Cl)CCCCC1=O` (stereo unspecified), for which the Potency entry in [1], in [2], in experiment [3], in experiment [4], in experiment [5] and in experiment [6] was “inactive” each time. The Potency result in experiment [7], in experiment [8], in [9], in experiment [10], in experiment [11] and in [12] was “inactive” throughout. In addition, the Potency result in experiment [13], in experiment [14], in experiment [15], in [16], in experiment [17] and in [18] was “inactive” in each case. Also, the Potency was 9.53 µM (active) and inactive in [19]; 13.5 µM (active) in experiment [20].

In the case of `C=CCN(C1=NCCN1)c1c(Cl)cccc1Cl`, the Potency result in experiment [1], in experiment [2], in [3], in experiment [4], in [5] and in experiment [6] was “inactive” each time. Besides, the Potency result in [7], in experiment [8], in experiment [9], in [10], in [12] and in experiment [13] was “inactive” each time. For the same compound, the Potency result in experiment [14], in experiment [15], in [16], in experiment [17], in [18] and in experiment [19] was “inactive” each time. In experiment [20], the Potency entry was “inactive”.

As to `Cc1sc2ccccc2c1CC1=NCCN1`, the Potency entry in [1], in [2], in experiment [3], in experiment [4], in experiment [5] and in experiment [6] was “inactive” in each case. For the same compound, the Potency result in [7], in experiment [8], in experiment [9], in [11], in experiment [13] and in [14] was “inactive” each time. In addition, the Potency result in experiment [15], in experiment [16], in [17] and in [18] was “inactive” in each case.

Consider `CCC1(CC)C(=O)NC(=O)N(C)C1=O`, for which the Potency entry in [1], in [2], in experiment [3], in [4], in [5] and in [6] was “inactive” in each case. The Potency entry in experiment [8], in [9], in experiment [10], in experiment [11], in experiment [12] and in [13] was “inactive” in each case. The Potency entry in experiment [14], in [15], in experiment [16], in experiment [17], in [18] and in experiment [19] was “inactive” each time.

With `CC(=O)OO`, the Potency entry in [1], in experiment [2], in experiment [3], in experiment [4], in experiment [5] and in [6] was “inactive” each time. Moreover, the Potency entry in experiment [7], in experiment [8], in [9], in [10], in experiment [11] and in [12] was “inactive” each time. Moreover, the Potency entry in [13], in experiment [14], in experiment [15], in experiment [16], in experiment [17] and in experiment [18] was “inactive” each time. The Potency entry in [19] and in experiment [20] was “inactive” each time.

Regarding `CCC1C(C)=NN=C(c2ccc(OC)c(OC)c2)c2cc(OC)c(OC)cc21` (stereo unspecified), the Potency entry in experiment [1], in [2], in experiment [3], in experiment [4], in experiment [5] and in [6] was “inactive” each time. For the same compound, the Potency entry in experiment [7], in experiment [8], in experiment [9], in [11], in experiment [13] and in experiment [14] was “inactive” in each case. In addition, the Potency entry in [15], in experiment [16], in experiment [17] and in experiment [18] was “inactive” in each case.

For the compound `COc1ccc2c3c1O[C@H]1C(=O)CC[C@H]4[C@@H](C2)N(C)CC[C@]314`, the Potency entry in experiment [1], in experiment [2], in experiment [3], in [4], in experiment [5] and in experiment [6] was “inactive” each time. For the same compound, the Potency entry in experiment [8], in [9], in experiment [10], in experiment [11], in [12] and in [13] was “inactive” in each case. Moreover, the Potency entry in [14], in experiment [15], in [16], in [17], in experiment [18] and in [19] was “inactive” throughout. Also, the Potency result in [20] was “inactive”.

Take `c1cc2c(c(NC3=NCCN3)c1)CCCC2`: the Potency entry in experiment [1], in [2], in experiment [3], in experiment [4], in experiment [5] and in experiment [6] was “inactive” in each case. Further, the Potency result in experiment [7], in [10], in experiment [15], in experiment [17] and in experiment [18] was “inactive” each time. Further, the Potency in experiment [19] was 15.1 µM (active).

On to `CNC(C)C(O)c1ccc(O)cc1` (stereo unspecified), for which the Potency result in experiment [1], in experiment [2], in experiment [3], in [5], in experiment [6] and in experiment [7] was “inactive” in each case. The Potency result in experiment [8], in experiment [9], in [10], in experiment [11], in [12] and in [13] was “inactive” in each case. Besides, the Potency result in [14], in [15], in experiment [16], in experiment [17], in [18] and in experiment [19] was “inactive” each time. For the same compound, the Potency entry in experiment [20] is “inactive”.

Turning to `C=CCC1(C(C)CCC)C(=O)N=C(S)NC1=O` (stereo unspecified), the Potency result in experiment [1], in experiment [2], in experiment [3], in experiment [4], in [6] and in [7] was “inactive” throughout. The Potency result in [10], in [17] and in [18] was “inactive” each time.

As for `c1ccc2cc(CC3=NCCN3)ccc2c1`, the Potency entry in [1], in [2], in experiment [3], in experiment [4], in experiment [5] and in experiment [6] was “inactive” each time. The Potency entry in experiment [8], in experiment [9], in experiment [10], in [11], in [12] and in experiment [13] was “inactive” each time. Besides, the Potency entry in [14], in [15], in experiment [16], in experiment [17], in experiment [18] and in [20] was “inactive” each time.

Turning to `F/C(COc1ccc2c(c1)[nH]c1ccccc12)=C1/CN2CCC1CC2`, the Potency in [4] was 5.62 µM (active); in experiment [6], 8.91 µM (active); in [10] it was 7.08 µM (active); in [18], 11.2 µM (active); in [19] it was 4.26 µM (active); in experiment [20], 6.75 µM (active). Also, the Potency entry in experiment [5] and in experiment [15] was “inactive” throughout.

As for `CCN(CC)C(=O)/C(Cl)=C(\C)OP(=O)(OC)OC`, the Potency entry in experiment [1], in experiment [2], in experiment [3], in experiment [4], in [5] and in experiment [6] was “inactive” in each case. Moreover, the Potency entry in experiment [10] and in [18] was “inactive” in each case. Besides, the Potency in experiment [12] is 13.5 µM (active).

With `N#CC(C#N)=Cc1cc(O)c(O)c(O)c1`, the Potency in experiment [1] is 11.2 µM (active); in [4] it was 6.31 µM (active); in experiment [5], 15.1 µM (active); in experiment [7], 16.9 µM (active); in experiment [9], 10.7 µM (active); in [10], 10 µM (active). The Potency was 15.1 µM (active) in experiment [12], 6.75 µM (active) in experiment [17], 13.5 µM (active) in [19] and 10.7 µM (active) in [20].

Regarding `CNC(=O)Oc1ccccc1C(=O)Nc1ccccc1`, the Potency result in experiment [1], in experiment [2], in experiment [4], in experiment [6], in [7] and in experiment [8] was “inactive” throughout. The Potency result in [9], in [10], in experiment [11], in experiment [13], in experiment [15] and in experiment [16] was “inactive” each time. In addition, the Potency entry in experiment [17] and in experiment [18] was “inactive” each time.

As for `CN1[C@@H]2CC[C@H]1CC(OC1c3ccccc3CCc3ccccc31)C2` (stereo partly specified), the Potency in experiment [2] is 3.16 µM (active); in experiment [19], 1.81 µM (active); in [20], 1.81 µM (active). Also, the Potency entry in [3], in experiment [5], in [6], in [7], in experiment [8] and in [9] was “inactive” throughout. Also, the Potency entry in experiment [11], in [13], in [14], in experiment [15], in experiment [16] and in experiment [17] was “inactive” each time.

In the case of `[Cl-].[Cl-].[Hg+2]`, the Potency result in experiment [1], in [5] and in experiment [7] was “inactive” throughout. Also, the Potency in [18] is 11.2 µM (active).

Turning to `C[C@H]1CCC[C@H](O)CCCCCc2cc(O)cc(O)c2C(=O)O1`, the Potency result in experiment [2], in [3], in [5], in experiment [6], in [7] and in experiment [8] was “inactive” throughout. The Potency result in experiment [9], in [10], in [11], in [13], in experiment [14] and in experiment [15] was “inactive” in each case. Also, the Potency entry in experiment [16], in experiment [17] and in [18] was “inactive” each time.
